“And” between values parts separate entries of the source, which are not always exact repeats. Equal entries are not always repeated. Results filed as inconclusive are left out. Entries that show only a call come without a potency. Some compounds were tested as several samples or in several runs, with calls that do not always agree. The source made the active and inactive calls. Calls come from the whole dose curve; as a rule, active = well fitted curve in the direction sought with a large enough effect; inconclusive = small, poorly fitted or top-dose-only effect, or another doubt; inactive = no such curve, though single readings can be large; an effect the other way counts as inactive or inconclusive.
Note: nearly all actives have a fitted effect of over 40% in size.

Cytochrome P450 3A7 (Homo sapiens), sequence (P24462 whole entry, looked up): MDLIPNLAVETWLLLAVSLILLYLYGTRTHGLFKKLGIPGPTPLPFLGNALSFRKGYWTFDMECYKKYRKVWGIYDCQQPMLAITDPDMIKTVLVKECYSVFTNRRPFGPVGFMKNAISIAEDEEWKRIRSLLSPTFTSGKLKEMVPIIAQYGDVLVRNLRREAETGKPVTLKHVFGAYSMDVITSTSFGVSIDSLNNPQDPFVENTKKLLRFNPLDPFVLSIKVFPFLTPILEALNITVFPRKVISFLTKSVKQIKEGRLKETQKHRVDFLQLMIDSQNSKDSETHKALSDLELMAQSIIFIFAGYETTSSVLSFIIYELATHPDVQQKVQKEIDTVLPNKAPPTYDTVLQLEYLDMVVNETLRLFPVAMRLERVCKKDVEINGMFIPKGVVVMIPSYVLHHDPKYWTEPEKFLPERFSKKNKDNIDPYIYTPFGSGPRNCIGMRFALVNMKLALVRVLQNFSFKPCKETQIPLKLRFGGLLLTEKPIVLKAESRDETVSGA

In one test the target is Cytochrome P450 3A7 (Homo sapiens) (UniProt P24462). The experiment in a line: Cytochrome P450 family 3 subfamily A member 7 (CYP3A7) small molecule antagonists: luciferase biochemical qHTS assay (AID 1963596). The settings on record: P450-Glo CYP3A7 enzyme luminescence, 1 h; series mostly up to 57.4 µM. The essentials:
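Recombinant CYP3A7 P450-Glo luminescent assay: enzyme-proluciferin substrate mix preincubated with compound 10 min at room temperature, reaction started with NADPH regeneration system for 1 h. Luciferin detected by luminescence; ketoconazole as positive control.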
For orientation: Quantitative high-throughput screening tests each substance at several concentrations.
As for `NCCNCCNCCNCCN`, the activity change, negative = inhibition was 14.5% [at 11.5 µM] (inactive).
Regarding `Cn1cc(-c2cnn3c(N)c(Br)c([C@@H]4CCCNC4)nc23)cn1`, the Potency entry was “inactive”.
Regarding `CN(C)CCN(Cc1cccs1)c1ccccn1`, the Potency entry was “inactive”.
As for `C[C@@H]1CCC[C@H](C)N1`, the Potency result was “inactive”.
Still for that read-out and setting: the result for `[Cl][In]([Cl])[Cl]` reads “inactive”; that for `CCOC(=O)c1cccnc1`, “inactive”; that for `CC(C(=O)O)c1ccc(CC2CCCC2=O)cc1` (stereo not given), “inactive”.
`Cc1[nH]c(/C=C2\C(=O)Nc3ccc(F)cc32)c(C)c1C(=O)NC[C@H](O)CN1CCOCC1`: the Potency result is “inactive”.
On to `CCCCNc1ncc(-c2ccc(CN3CCOCC3)cn2)c(NC2CCC(O)CC2)n1` (stereo not given), for which the Potency result was “inactive”.
In the case of `COc1cc2ncnc(Nc3ccc(F)c(Cl)c3)c2cc1NC(=O)/C=C/CN1CCCCC1`, the Potency result is “inactive”.
Still for that read-out and setting: in the case of `O=c1[nH]c([C@@H]2CCCN2)nc2c1oc1ccc(Cl)cc12` it was “inactive”.
For the compound `CCCCC/C(C=O)=C\c1ccccc1`, the Potency entry is “inactive”.
Same read-out and setting: in the case of `CCOc1cc(C(=O)N2CCC(N3CCN(C)CC3)CC2)ccc1Nc1ncc2c(n1)N(C1CCCC1)c1ccccc1C(=O)N2C` it was “inactive”; in that of `CC(C)C(=O)c1c(C(C)C)nn2ccccc12`, “inactive”.
Consider `COc1ccccc1N1CCN(CCCNc2cc(=O)n(C)c(=O)n2C)CC1`, for which the Potency entry is “inactive”.
Same read-out and setting: the result for `NC(=Nc1ccccc1)Nc1ccccc1` reads “inactive”.
On the same count and under the same terms, in the case of `CC(=O)Nc1c(I)cc(I)c(C(=O)O)c1I` it was “inactive”.
On the same count and under the same terms, in the case of `NS(=O)(=O)c1ccc(NC(=O)CCC(=O)O)cc1` it was “inactive”; in that of `CN(C)C(=O)Oc1cccc([N+](C)(C)C)c1`, “inactive”.
Regarding `CCCc1ncc(C[n+]2ccccc2C)c(N)n1`, the Potency result is “inactive”.
On to `N[C@@H](COP(=O)(O)O)C(=O)O`, for which the Potency entry was “inactive”.
The same measure, in the same setting: the result for `O=c1cc(CO)occ1O` reads “inactive”; that for `O=C(O)c1ccc(OCCCOc2ccc(C(=O)O)cc2)cc1`, “inactive”.
Regarding `O=c1[nH]c(=O)n([C@H]2C[C@H](O)[C@@H](CO)O2)cc1F`, the Potency result was “inactive”.
Still for that read-out and setting: in the case of `CCC(=O)Nc1cccc(Oc2nc(Nc3ccc(N4CCN(C)CC4)cc3OC)ncc2Cl)c1` it was “inactive”; in that of `CC(=O)Nc1ccc(S(=O)(=O)Nc2cc(C)on2)cc1`, “inactive”.
The same measure, in the same setting: the result for `CCCNC(C)C(=O)Nc1ccccc1C` (stereo not given) reads “inactive”; that for `CC(C)(C)C(=O)OCOC(=O)C1N2C(=O)CC2S(=O)(=O)C1(C)C` (stereo not given), “inactive”; that for `COc1cccc(OC)c1C(=O)N[C@@H]1C(=O)N2[C@@H]1SC(C)(C)[C@@H]2C(=O)O`, “inactive”.
On the same count and under the same terms, the result for `CCCCCCCCCCCCCCCCCCN(C)C` reads “inactive”; that for `CCCCCCCCCCCCOS(=O)(=O)O`, “inactive”; that for `CCCC(O)C(CC)CO` (stereo not given), “inactive”.
Consider `FC(F)(F)C(F)(F)C(F)(F)C(F)(F)C(F)(F)C(F)(F)C(F)(F)C(F)(F)Br`, for which the Potency entry is “inactive”.
On to `CNC[C@H](O)c1cccc(O)c1`, for which the Potency entry was “inactive”.
On the same count and under the same terms, in the case of `FC1(F)C(F)(F)C(F)(F)C2(F)C(F)(F)C(F)(F)C(F)(F)C(F)(F)C2(F)C1(F)F` (stereo not given) it was “inactive”.
Still for that read-out and setting: the result for `CCn1cc(C(=O)O)c(=O)c2cnc(N3CCNCC3)nc21` reads “inactive”; that for `COc1ccc(C(=O)NCc2ccc(OCCN(C)C)cc2)cc1OC`, “inactive”; that for `COC(=O)c1cc(Cl)c(NC(C)=O)cc1OC`, “inactive”.
Turning to `O=c1[nH]c(=O)c2ccccc2o1`, the Potency result is “inactive”.
In the case of `CC1(C)S[C@@H]2[C@H](NC(=O)C(C(=O)O)c3ccccc3)C(=O)N2[C@H]1C(=O)O` (stereo not given in full), the Potency result is “inactive”.

Test system in another test: not listed separately
Nature of the test: Viability qHTS for spleen associated tyrosine kinase inhibitor (SYKi) naive MV4-11 cells (AID 1963823). Note: potency is the fitted concentration of half-maximal effect. The settings on record: MV4-11 AML viability, CellTiter-Glo luminescence, 72 h; series mostly up to 45 µM. The method, boiled down: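 Viability of MV4-11 AML cells lacking prior SYK inhibitor exposure is scored by CellTiter-Glo luminescence following 72 hr compound incubation at 37 C, 5% CO2, seeded at 500 cells per well.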
On to `NCCNCCNCCNCCN`, for which the viability (% of control) was 121% [at 9.25 µM] (inactive).
Turning to `Cn1cc(-c2cnn3c(N)c(Br)c([C@@H]4CCCNC4)nc23)cn1`, the Potency was 417 nM (active).
The same measure, in the same setting: the result for `CN(C)CCN(Cc1cccs1)c1ccccn1` reads “inactive”.
In the case of `C[C@@H]1CCC[C@H](C)N1`, the Potency entry was “inactive”.
In the case of `[Cl][In]([Cl])[Cl]`, the Potency result is “inactive”.
With `CCOC(=O)c1cccnc1`, the Potency result is “inactive”.
Still for that read-out and setting: in the case of `CC(C(=O)O)c1ccc(CC2CCCC2=O)cc1` (stereo not given) it was “inactive”.
With `Cc1[nH]c(/C=C2\C(=O)Nc3ccc(F)cc32)c(C)c1C(=O)NC[C@H](O)CN1CCOCC1`, the Potency is 13 nM (active) and 26.3 nM (active).
As to `CCCCNc1ncc(-c2ccc(CN3CCOCC3)cn2)c(NC2CCC(O)CC2)n1` (stereo not given), the Potency is 31.7 nM (active) and 57.4 nM (active).
Still for that read-out and setting: the result for `COc1cc2ncnc(Nc3ccc(F)c(Cl)c3)c2cc1NC(=O)/C=C/CN1CCCCC1` reads 1640 nM (active); that for `O=c1[nH]c([C@@H]2CCCN2)nc2c1oc1ccc(Cl)cc12`, 8.2 µM (active) and 16.6 µM (active); that for `CCCCC/C(C=O)=C\c1ccccc1`, “inactive”.
As to `CCOc1cc(C(=O)N2CCC(N3CCN(C)CC3)CC2)ccc1Nc1ncc2c(n1)N(C1CCCC1)c1ccccc1C(=O)N2C`, the Potency was 651 nM (active) and 1.05 µM (active).
On to `CC(C)C(=O)c1c(C(C)C)nn2ccccc12`, for which the Potency entry is “inactive”.
On the same count and under the same terms, the result for `COc1ccccc1N1CCN(CCCNc2cc(=O)n(C)c(=O)n2C)CC1` reads “inactive”; that for `NC(=Nc1ccccc1)Nc1ccccc1`, 38.6 µM (active) and inactive.
Regarding `CC(=O)Nc1c(I)cc(I)c(C(=O)O)c1I`, the Potency result is “inactive”.
Same read-out and setting: the result for `NS(=O)(=O)c1ccc(NC(=O)CCC(=O)O)cc1` reads “inactive”; that for `CN(C)C(=O)Oc1cccc([N+](C)(C)C)c1`, “inactive”.
Same read-out and setting: in the case of `CCCc1ncc(C[n+]2ccccc2C)c(N)n1` it was “inactive”; in that of `N[C@@H](COP(=O)(O)O)C(=O)O`, “inactive”; in that of `O=c1cc(CO)occ1O`, “inactive”.
Turning to `O=C(O)c1ccc(OCCCOc2ccc(C(=O)O)cc2)cc1`, the Potency result is “inactive”.
The same measure, in the same setting: in the case of `O=c1[nH]c(=O)n([C@H]2C[C@H](O)[C@@H](CO)O2)cc1F` it was 29.9 nM (active) and 83.3 nM (active); in that of `CCC(=O)Nc1cccc(Oc2nc(Nc3ccc(N4CCN(C)CC4)cc3OC)ncc2Cl)c1`, 1.64 µM (active) and 2.35 µM (active).
As to `CC(=O)Nc1ccc(S(=O)(=O)Nc2cc(C)on2)cc1`, the Potency entry is “inactive”.
Same read-out and setting: the result for `CCCNC(C)C(=O)Nc1ccccc1C` (stereo not given) reads “inactive”; that for `CC(C)(C)C(=O)OCOC(=O)C1N2C(=O)CC2S(=O)(=O)C1(C)C` (stereo not given), “inactive”.
On the same count and under the same terms, the result for `COc1cccc(OC)c1C(=O)N[C@@H]1C(=O)N2[C@@H]1SC(C)(C)[C@@H]2C(=O)O` reads “inactive”; that for `CCCCCCCCCCCCCCCCCCN(C)C`, “inactive”; that for `CCCCCCCCCCCCOS(=O)(=O)O`, “inactive”.
Still for that read-out and setting: the result for `CCCC(O)C(CC)CO` (stereo not given) reads “inactive”.
For the compound `FC(F)(F)C(F)(F)C(F)(F)C(F)(F)C(F)(F)C(F)(F)C(F)(F)C(F)(F)Br`, the Potency entry is “inactive”.
For the compound `CNC[C@H](O)c1cccc(O)c1`, the Potency is 531 nM (active).
With `FC1(F)C(F)(F)C(F)(F)C2(F)C(F)(F)C(F)(F)C(F)(F)C(F)(F)C2(F)C1(F)F` (stereo not given), the Potency result was “inactive”.
For the compound `CCn1cc(C(=O)O)c(=O)c2cnc(N3CCNCC3)nc21`, the Potency entry was “inactive”.
The same measure, in the same setting: the result for `COc1ccc(C(=O)NCc2ccc(OCCN(C)C)cc2)cc1OC` reads “inactive”; that for `COC(=O)c1cc(Cl)c(NC(C)=O)cc1OC`, “inactive”.
Still for that read-out and setting: the result for `O=c1[nH]c(=O)c2ccccc2o1` reads “inactive”.
On the same count and under the same terms, the result for `CC1(C)S[C@@H]2[C@H](NC(=O)C(C(=O)O)c3ccccc3)C(=O)N2[C@H]1C(=O)O` (stereo not given in full) reads “inactive”.

Values taken from PubChem BioAssay (NCATS).
